The target in assay [1] is T1, Protein kinase C zeta type (Homo sapiens) (UniProt Q05513).
T1 sequence (whole entry): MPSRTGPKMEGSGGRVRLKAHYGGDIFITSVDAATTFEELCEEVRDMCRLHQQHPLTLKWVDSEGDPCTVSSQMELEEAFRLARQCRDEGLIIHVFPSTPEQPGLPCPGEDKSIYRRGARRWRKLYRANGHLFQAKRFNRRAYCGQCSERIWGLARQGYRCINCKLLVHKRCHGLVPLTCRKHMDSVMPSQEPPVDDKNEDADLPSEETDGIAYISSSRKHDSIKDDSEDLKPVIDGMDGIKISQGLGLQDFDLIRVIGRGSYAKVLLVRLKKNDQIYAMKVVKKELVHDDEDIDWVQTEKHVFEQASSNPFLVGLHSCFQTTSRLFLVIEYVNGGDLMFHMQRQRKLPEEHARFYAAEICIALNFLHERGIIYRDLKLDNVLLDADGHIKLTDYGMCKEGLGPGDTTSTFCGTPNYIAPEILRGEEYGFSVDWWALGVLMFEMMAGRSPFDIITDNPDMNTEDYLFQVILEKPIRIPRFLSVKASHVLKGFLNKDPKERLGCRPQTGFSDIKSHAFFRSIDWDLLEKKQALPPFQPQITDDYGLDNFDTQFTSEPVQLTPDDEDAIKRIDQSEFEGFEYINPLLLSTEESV
Particulars: at 1 µM; call rule not given here.

The target in assay [2] is T2, Mitogen-activated protein kinase kinase kinase 5 (Homo sapiens) (UniProt Q99683).
T2 sequence (whole entry): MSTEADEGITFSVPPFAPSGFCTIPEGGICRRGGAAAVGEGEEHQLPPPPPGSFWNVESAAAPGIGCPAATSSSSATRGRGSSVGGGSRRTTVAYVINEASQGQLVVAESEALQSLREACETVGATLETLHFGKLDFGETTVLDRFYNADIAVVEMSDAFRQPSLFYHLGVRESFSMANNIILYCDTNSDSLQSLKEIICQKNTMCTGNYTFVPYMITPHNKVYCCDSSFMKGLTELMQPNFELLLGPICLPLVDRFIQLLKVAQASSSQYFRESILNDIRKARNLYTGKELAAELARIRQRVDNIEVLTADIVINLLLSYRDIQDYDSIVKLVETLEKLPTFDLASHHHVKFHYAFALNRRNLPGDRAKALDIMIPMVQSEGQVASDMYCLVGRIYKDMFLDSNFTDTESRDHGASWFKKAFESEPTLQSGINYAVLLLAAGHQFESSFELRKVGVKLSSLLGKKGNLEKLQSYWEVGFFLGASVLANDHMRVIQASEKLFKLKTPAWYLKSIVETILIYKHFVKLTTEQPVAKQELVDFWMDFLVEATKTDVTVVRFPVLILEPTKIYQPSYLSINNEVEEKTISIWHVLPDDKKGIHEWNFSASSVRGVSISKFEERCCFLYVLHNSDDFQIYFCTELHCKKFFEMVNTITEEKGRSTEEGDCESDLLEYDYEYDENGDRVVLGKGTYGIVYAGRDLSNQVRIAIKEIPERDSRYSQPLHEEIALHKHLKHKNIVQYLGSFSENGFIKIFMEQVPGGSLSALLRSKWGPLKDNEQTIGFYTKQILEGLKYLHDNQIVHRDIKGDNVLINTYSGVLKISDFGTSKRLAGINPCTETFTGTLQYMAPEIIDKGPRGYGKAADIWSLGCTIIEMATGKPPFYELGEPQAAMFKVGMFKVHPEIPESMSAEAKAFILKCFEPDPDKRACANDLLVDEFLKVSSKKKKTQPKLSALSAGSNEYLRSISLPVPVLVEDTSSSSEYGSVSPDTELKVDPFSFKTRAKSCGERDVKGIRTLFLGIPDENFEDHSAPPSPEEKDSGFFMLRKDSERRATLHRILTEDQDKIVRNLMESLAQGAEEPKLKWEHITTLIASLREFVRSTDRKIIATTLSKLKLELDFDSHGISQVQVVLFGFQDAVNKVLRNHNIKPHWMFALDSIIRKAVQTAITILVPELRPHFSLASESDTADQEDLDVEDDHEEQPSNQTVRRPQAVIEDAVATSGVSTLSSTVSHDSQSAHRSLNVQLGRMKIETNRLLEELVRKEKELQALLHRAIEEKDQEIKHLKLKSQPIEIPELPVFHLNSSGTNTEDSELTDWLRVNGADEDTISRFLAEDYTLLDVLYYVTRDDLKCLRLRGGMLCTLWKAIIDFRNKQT
The note with it: at 10 µM.

In assay [3] the target is Tyrosine-protein kinase ABL1 (Homo sapiens) (UniProt P00519). Particulars: at 1 µM.
Assay [4] shares this target. The note with it: at 10 µM.
Assay [5] addresses Tyrosine-protein kinase ABL2 (Homo sapiens) (UniProt P42684). Particulars: at 1 µM.
The target is the same in assay [6]. Particulars: at 10 µM.
Assay [7] has as its target T3, Aurora kinase A (Homo sapiens) (UniProt O14965).
T3 sequence (whole entry): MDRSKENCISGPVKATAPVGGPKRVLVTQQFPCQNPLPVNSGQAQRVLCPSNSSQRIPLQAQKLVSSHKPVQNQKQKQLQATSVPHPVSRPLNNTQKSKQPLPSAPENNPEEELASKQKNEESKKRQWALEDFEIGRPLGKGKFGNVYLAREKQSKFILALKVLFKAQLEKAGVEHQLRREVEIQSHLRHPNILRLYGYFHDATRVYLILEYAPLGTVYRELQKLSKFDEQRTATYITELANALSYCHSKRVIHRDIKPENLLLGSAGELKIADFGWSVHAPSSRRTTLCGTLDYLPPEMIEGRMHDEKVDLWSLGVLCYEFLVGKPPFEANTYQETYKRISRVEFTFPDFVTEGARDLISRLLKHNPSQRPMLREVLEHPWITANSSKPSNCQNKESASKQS
The note with it: at 1 µM.

Assay [8] deals with T3, Aurora kinase A (Homo sapiens). The note with it: at 10 µM.
The target in assay [9] is Aurora kinase B (Homo sapiens) (UniProt Q96GD4). Particulars: at 1 µM.
Assay [10] has the same target. Particulars: at 10 µM.
In assay [11] the target is T4, Aurora kinase C (Homo sapiens) (UniProt Q9UQB9).
T4 sequence (whole entry): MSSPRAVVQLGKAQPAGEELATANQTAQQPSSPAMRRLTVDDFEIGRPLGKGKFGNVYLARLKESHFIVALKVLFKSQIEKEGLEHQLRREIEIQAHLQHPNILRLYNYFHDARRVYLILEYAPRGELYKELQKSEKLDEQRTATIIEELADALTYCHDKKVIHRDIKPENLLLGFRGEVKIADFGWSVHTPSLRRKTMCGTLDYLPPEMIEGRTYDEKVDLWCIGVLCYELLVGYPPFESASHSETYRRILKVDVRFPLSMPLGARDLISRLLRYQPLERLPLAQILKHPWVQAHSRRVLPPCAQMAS
The note with it: at 1 µM.

Assay [12] concerns the target T4, Aurora kinase C (Homo sapiens). The note with it: at 10 µM.
Assay [13] deals with Tyrosine-protein kinase receptor UFO (Homo sapiens) (UniProt P30530). Particulars: at 1 µM.
Assay [14] shares this target. Particulars: at 10 µM.
Assay [15] addresses Protein-tyrosine kinase 6 (Homo sapiens) (UniProt Q13882). The note with it: at 1 µM.
The target is the same in assay [16]. Particulars: at 10 µM.
The target of assay [17] is Tyrosine-protein kinase BTK (Homo sapiens) (UniProt Q06187). The note with it: at 1 µM.
Assay [18] has the same target. The note with it: at 10 µM.
For assay [19], the target named is Tyrosine-protein kinase Blk (Homo sapiens) (UniProt P51451). The note with it: at 1 µM.
Assay [20] shares this target. Particulars: at 10 µM.

Chain of Tyrosine-protein kinase BTK (Homo sapiens) (Q06187 whole entry): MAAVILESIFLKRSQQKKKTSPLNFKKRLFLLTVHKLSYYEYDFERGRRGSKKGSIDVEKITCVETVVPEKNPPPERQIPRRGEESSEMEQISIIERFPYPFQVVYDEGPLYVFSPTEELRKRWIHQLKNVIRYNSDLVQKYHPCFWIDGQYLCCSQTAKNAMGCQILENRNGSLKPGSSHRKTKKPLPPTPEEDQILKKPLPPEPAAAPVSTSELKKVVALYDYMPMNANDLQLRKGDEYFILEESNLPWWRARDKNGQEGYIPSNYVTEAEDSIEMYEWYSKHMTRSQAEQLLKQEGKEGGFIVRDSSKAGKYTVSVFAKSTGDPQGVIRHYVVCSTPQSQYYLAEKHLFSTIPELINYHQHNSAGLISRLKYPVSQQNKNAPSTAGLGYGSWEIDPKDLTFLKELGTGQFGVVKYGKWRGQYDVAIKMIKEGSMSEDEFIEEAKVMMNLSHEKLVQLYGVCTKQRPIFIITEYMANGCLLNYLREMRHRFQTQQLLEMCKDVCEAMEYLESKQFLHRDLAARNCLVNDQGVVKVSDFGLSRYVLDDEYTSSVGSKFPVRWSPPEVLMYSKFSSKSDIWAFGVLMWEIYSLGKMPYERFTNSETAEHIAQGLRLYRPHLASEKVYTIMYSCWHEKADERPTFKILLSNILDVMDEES
Chain of Protein-tyrosine kinase 6 (Homo sapiens) (Q13882 whole entry, looked up): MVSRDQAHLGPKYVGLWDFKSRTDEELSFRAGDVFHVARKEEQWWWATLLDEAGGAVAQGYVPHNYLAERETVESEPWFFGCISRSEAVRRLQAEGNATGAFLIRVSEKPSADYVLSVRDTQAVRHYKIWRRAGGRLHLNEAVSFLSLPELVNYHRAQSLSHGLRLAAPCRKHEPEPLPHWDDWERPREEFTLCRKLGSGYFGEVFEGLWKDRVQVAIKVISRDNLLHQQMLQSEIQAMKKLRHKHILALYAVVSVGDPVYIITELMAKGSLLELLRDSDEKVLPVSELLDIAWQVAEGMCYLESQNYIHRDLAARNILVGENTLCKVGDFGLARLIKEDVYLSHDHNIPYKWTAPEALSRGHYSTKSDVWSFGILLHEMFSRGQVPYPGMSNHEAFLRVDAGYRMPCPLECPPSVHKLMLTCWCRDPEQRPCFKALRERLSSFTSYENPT
Chain of Tyrosine-protein kinase Blk (Homo sapiens) (P51451 2-505 limits assumed): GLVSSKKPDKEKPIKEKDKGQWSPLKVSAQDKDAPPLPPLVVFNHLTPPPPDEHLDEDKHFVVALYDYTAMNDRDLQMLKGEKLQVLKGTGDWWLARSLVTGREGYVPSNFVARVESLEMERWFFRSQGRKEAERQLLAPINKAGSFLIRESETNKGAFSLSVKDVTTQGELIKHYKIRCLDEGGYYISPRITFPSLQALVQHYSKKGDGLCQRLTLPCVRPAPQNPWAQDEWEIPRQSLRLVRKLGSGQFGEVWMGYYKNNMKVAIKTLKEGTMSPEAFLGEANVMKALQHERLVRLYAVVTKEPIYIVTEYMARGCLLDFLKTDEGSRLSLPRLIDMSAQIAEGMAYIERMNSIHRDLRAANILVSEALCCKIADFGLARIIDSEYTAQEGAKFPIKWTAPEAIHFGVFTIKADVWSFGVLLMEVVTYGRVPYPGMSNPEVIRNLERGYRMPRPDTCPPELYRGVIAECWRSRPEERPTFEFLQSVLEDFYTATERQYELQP
Chain of Tyrosine-protein kinase ABL1 (Homo sapiens) (P00519 whole entry): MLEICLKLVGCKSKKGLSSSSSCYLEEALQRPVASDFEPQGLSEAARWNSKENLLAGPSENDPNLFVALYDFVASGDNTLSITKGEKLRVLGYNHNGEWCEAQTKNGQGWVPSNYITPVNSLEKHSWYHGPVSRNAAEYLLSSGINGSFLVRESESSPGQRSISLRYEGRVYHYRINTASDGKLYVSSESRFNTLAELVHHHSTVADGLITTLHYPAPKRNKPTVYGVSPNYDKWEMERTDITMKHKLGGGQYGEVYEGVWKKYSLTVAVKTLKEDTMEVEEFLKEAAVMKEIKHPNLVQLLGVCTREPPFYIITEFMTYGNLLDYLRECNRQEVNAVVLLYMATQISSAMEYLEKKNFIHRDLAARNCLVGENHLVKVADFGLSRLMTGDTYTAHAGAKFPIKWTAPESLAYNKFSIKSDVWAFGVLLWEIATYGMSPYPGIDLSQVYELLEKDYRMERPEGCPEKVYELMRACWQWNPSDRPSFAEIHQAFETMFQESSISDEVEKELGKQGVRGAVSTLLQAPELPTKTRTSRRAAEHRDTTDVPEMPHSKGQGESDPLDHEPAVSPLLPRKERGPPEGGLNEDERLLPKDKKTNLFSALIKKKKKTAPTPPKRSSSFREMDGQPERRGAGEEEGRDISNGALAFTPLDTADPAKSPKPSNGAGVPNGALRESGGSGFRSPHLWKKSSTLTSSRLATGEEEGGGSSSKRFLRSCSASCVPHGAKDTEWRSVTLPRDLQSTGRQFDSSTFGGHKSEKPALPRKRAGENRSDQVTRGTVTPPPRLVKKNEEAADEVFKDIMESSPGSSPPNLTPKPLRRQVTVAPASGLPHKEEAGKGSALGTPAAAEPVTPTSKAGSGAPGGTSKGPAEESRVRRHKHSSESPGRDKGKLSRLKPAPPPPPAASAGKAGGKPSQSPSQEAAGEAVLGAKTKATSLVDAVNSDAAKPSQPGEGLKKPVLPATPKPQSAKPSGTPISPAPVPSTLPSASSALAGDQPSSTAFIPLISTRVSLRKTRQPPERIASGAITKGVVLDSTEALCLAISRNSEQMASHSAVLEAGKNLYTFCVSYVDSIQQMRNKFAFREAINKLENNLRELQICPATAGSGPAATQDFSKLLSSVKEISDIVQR
Chain of Tyrosine-protein kinase receptor UFO (Homo sapiens) (P30530 whole entry): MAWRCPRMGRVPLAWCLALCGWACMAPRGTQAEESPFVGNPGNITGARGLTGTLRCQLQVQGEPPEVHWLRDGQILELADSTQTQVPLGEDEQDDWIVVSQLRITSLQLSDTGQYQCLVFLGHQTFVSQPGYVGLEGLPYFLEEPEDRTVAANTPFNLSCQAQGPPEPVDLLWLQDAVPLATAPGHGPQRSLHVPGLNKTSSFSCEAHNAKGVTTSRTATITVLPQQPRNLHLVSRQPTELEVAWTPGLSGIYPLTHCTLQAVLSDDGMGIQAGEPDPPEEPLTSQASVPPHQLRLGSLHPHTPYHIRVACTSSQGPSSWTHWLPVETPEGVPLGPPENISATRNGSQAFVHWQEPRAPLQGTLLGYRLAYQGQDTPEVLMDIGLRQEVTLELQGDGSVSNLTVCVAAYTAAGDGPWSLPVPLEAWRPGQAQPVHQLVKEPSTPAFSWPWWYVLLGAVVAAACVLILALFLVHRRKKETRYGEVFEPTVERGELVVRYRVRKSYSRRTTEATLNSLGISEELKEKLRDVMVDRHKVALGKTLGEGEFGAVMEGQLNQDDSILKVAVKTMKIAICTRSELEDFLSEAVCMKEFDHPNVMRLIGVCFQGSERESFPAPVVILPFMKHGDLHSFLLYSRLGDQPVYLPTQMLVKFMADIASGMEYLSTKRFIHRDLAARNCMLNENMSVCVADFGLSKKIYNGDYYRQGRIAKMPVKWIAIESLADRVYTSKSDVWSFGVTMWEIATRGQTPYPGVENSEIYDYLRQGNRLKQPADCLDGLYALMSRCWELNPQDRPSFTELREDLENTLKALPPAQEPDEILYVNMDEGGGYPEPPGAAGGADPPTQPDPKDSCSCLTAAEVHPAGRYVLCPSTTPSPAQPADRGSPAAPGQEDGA
Chain of Aurora kinase B (Homo sapiens) (Q96GD4 whole entry): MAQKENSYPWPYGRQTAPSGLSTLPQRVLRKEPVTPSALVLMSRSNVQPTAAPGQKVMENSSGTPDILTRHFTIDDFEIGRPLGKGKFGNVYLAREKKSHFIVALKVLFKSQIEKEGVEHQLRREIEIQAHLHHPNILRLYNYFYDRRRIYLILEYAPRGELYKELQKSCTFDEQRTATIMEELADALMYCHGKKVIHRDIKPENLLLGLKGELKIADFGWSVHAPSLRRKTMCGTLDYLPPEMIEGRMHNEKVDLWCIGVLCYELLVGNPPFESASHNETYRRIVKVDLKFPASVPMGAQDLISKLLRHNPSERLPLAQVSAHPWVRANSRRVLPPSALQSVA

Consider `CC(C)n1cnc2/c(=N/c3cccc(Cl)c3)nc(NCCO)[nH]c21`, for which the residual activity in [1] was 100% (inactive); in assay [2], 86%; in [3], 73%; in [4], 25%; in assay [5] it was 52%; in [6] it was 10%. The residual activity worked out at 88% in assay [7]; 47% in assay [8]; 13% in [9]; 3% in [10]; 74% in [11]; 52% in assay [12]. Also, the residual activity in assay [13] was found to be 94%; in assay [14] it was 44%; in assay [15], 105%; in assay [16] it was 100%; in assay [17], 72%; in assay [18], 32%. For the same molecule, the values for the residual activity in [19] and in assay [20] were 79% and 15%, respectively.
Consider `CCN(CC)C(=O)c1ccc(Nc2nc(OCC3CCCCC3)c3nc[nH]c3n2)cc1`, for which the residual activity in assay [1] is 96% (inactive); in [2], 24%; in assay [3], 46%; in [4], 6%; in assay [5] it was 52%; in assay [6], 9%. Besides, the residual activity in assay [7] was 1%; in assay [8], 5%; in [9], -1%; in [10], 0%; in assay [11], 1%; in assay [12], 2%. In addition, the residual activity in assay [13] was 27%; in assay [14], 7%; in [15], 54%; in assay [16] it was 11%; in assay [17], 34%; in [18], -2%. The values for the residual activity in assay [19] and in assay [20] were 20% and 1%, respectively.
Turning to `COc1ccc(OC)c2c(=S)c3ccccc3[nH]c12`, the residual activity in assay [1] is 104% (inactive); in assay [2], 97%; in assay [3], 97%; in [4], 89%; in [5], 116%; in assay [6], 84%. For the same molecule, the residual activity was 116% in [7]; 90% in [8]; 93% in [9]; 52% in assay [10]; 78% in assay [11]; 75% in assay [12]. Besides, the residual activity in [13] came to 96%; in assay [14], 83%; in assay [15], 104%; in assay [16], 104%; in [17] it was 96%; in assay [18], 82%. The figures for the residual activity in assay [19] and in assay [20] were 111% and 96%, respectively.
Turning to `NC(=O)c1ccc2[nH]c(-c3ccc(Oc4ccc(Cl)cc4)cc3)nc2c1`, the residual activity in assay [1] is 99% (inactive); in [2] it was 61%; in assay [3], 106%; in assay [4], 130%; in [5], 128%; in [6], 95%. The residual activity was 88% in assay [7]; 86% in [8]; 68% in assay [9]; 34% in assay [10]; 72% in [11]; 79% in assay [12]. Further, the residual activity in assay [13] worked out at 107%; in assay [14], 70%; in [15], 102%; in [16], 103%; in assay [17], 89%; in [18], 86%. Moreover, the residual activity stood at 103% in assay [19] and 77% in [20].
Regarding `O=c1cc(-c2cccc3c2Sc2ccccc2S3)oc(N2CCOCC2)c1`, the residual activity in assay [1] was 107% (inactive); in assay [2], 98%; in assay [3], 99%; in assay [4], 89%; in assay [5], 97%; in [6] it was 90%. For the same molecule, the residual activity in assay [7] is 101%; in assay [8], 120%; in assay [9], 105%; in [10] it was 92%; in assay [11], 102%; in [12] it was 92%. Moreover, the residual activity in assay [13] was found to be 102%; in [14], 86%; in assay [15] it was 109%; in assay [16], 96%; in assay [17] it was 87%; in assay [18] it was 80%. The residual activity in [19] was determined as 101%; in assay [20], 76%.
As for `COc1cccc(-c2cc(=O)c3ccccc3o2)c1N`, the residual activity in assay [1] is 111% (inactive); in [2], 112%; in [3], 111%; in [4] it was 92%; in assay [5], 115%; in [6], 74%. The residual activity in [7] was found to be 122%; in assay [8], 107%; in assay [9] it was 113%; in assay [10], 103%; in assay [11] it was 99%; in assay [12], 94%. The residual activity in assay [13] stood at 119%; in assay [14], 111%; in assay [15], 105%; in assay [16], 105%; in assay [17] it was 94%; in assay [18], 100%. For the same molecule, the residual activity stood at 114% in assay [19] and 103% in assay [20].
In the case of `COc1cc2ncnc(Nc3ccc(O)c(Br)c3)c2cc1OC`, the residual activity was 96% (inactive) in assay [1]; 82% in assay [2]; 64% in [3]; 13% in assay [4]; 76% in assay [5]; 22% in [6]. Moreover, the residual activity in assay [7] amounted to 49%; in assay [8], 26%; in assay [9], 43%; in assay [10], 2%; in [11], 45%; in assay [12] it was 10%. Further, the residual activity amounted to 36% in assay [13]; 17% in [14]; 18% in [15]; 1% in [16]; 80% in [17]; 33% in assay [18]. Moreover, the residual activity in assay [19] was determined as 21%; in assay [20], 3%.

The record behind these values is ChEMBL document CHEMBL2218924, “A broad activity screen in support of a chemogenomic map for kinase signalling research and drug discovery” (Biochem J, 2013).
